As a reminder, the viability is a read-out of living cells in per cent, often relative to untreated cells.

A short description of test [1]: hESC survival regulators, cell-based (AID 493140; call rule not given here;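 also: cells exposed to compounds for four days before counting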). The following applies: human embryonic stem cell survival screen; stronger effect = higher value.
Test [2] can be described thus: liver-stage malaria parasite growth inhibition, primary screen, cell-based, HepG2, luciferase luminescence, HepG2 viability (AID 624349; in the data active = parasite load remaining mostly below about 12%, no sharp cut-off; inactive = mostly above about 10%;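 also: 100% = mean of DMSO negative control wells on the same plate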). The following applies: P. berghei liver stage in HepG2, luciferase luminescence, concentration not given here; parasite load remaining: stronger effect = lower value; viability: measured here: HepG2 viability without parasites.
Test [3] in a line: stimulators of nuclear beta-catenin in C2C12, primary screen, imaging, WNT3A-conditioned medium, mouse C2C12, NPC library (AID 1117326; in the data active = nuclear beta-catenin stimulation mostly above about 4.2%, no sharp cut-off; inactive = mostly below about 10%). The conditions noted are these: stronger effect = higher value.
Test [4] is described as follows: stimulators of insulin release from INS-1E, primary screen, cell-based, 5 mM glucose, NPC library (AID 1117329;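 active = compound raises insulin release from rat beta cells at 5 mM glucose, no numeric limit stated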). The conditions noted are these: rat INS-1E insulin secretion, at 10 µM, stronger effect = higher value.
A short description of test [5]: growth inhibition of GSK3B-pretreated HCT116 cells – cell-based, CellTiter-Glo, 0.2 to 20 µM (AID 1117336;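 active = compounds lowering colon cancer cell viability after pretreatment blocking the GSK3B kinase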). The following applies: HCT116 viability after GSK3B inhibitor, at 20 µM, stronger effect = higher value. (Cellular ATP, detected with luciferase, serves as a proxy for viable cell number.)
Test [6] is described as follows: inhibition of endothelial tube formation, primary screen, imaging, VEGF stimulated, CD31 staining, tube area, NPC library (AID 1117340;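 active = compound that reduces growth-factor-driven endothelial tube area in a mixed cell culture, no cutoff stated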). The conditions noted are these: VEGF-stimulated ADSC/ECFC co-culture, at 10 µM, stronger effect = higher value.
The nature of test [7]: glucagon-like peptide 1 release enhancers, primary assay, NCI-H716 cell line, NPC library (AID 1117341;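 active = compound raises GLP1 secretion from the human gut endocrine cells, with no numeric limit stated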). The following applies: NCI-H716 cells, at 10 µM, stronger effect = higher value.
Test [8] is described as follows: HCT116 colon cancer cell growth inhibition, primary screen, CellTiter-Glo luminescence, NPC library (AID 1117342;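 active = compounds that lower survival of HCT116 colon cancer cells in the luminescence readout, no numeric limit stated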). The following applies: at 20 µM (top of the series).
Test [9] in a line: CellTiter-Glo luminescent readout of SW480 viability loss, NPC library primary (AID 1117343;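 active = compounds that lower viability of the colon cancer cells in the luminescence readout, with no numeric limit stated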). The conditions noted are these: CellTiter-Glo luminescence; at 20 µM (top of the series) unless noted.
A short description of test [10]: decreased DLD-1 cellular survival, CellTiter-Glo luminescent readout, NPC compound collection, primary HTS (AID 1117346;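 active = compounds that lower survival of DLD-1 colon cancer cells in the luminescence readout, no cutoff given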). The following applies: DLD-1 viability, CellTiter-Glo luminescence; at 20 µM (top of the series).
Test [11] is described as follows: differential killing of epithelial or mesenchymal cells, primary screen, imaging, PC-3E GFP, TEM4-18 mCherry, co-culture (AID 1345086;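 active = compounds killing one labelled cell type while sparing the other, by normalised counts and ratio limits, not self-fluorescent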;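 as to all read-outs here: cells exposed to compound for 72 h before imaging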;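 as to red/green cell ratio (normalised): normalised mesenchymal count divided by normalised epithelial count so high means epithelial killing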). The conditions noted are these: imaging cell counts, at 1 µM; for red/green cell ratio (normalised): actives lie on both sides, counts scaled to control wells, 1 = unselective.
The nature of test [12]: sensitizers of A549 cells to miR-34 induction, primary screen, imaging, A549 dox-inducible miR-34, nuclei and caspase counts (AID 1347080). The following applies: A549 miR-34 inducible, Hoechst nuclei count, 48 h.
Test [13] can be described thus: survival rescue of mitochondrial mutant cells in low glucose, primary screen, MELAS cybrids, Rieske KO mouse fibroblasts, CellTiter-Glo (AID 1508586;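 active = mean z-score across replicates of 1.96 or higher in either the MELAS or the Rieske mutant cell line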;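 also: z relative to plate mean and SD of compound and empty wells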).
Test [14] concerns the target NAD(+) hydrolase SARM1 (Homo sapiens) (UniProt Q6SZW1). The test can be described thus: SARM1 TIR NADase inhibitors, cell lysate, NAD-Glo luminescence (AID 1508614;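 active = compound whose remaining NAD level is above about 45 nM, limit read from the data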;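 also: higher remaining NAD means stronger inhibition of SARM1 NADase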). The following applies: SAM-TIR HEK293T lysate NADase, at 1 µM, stronger effect = higher value.
[15] abbreviates: measured here: epithelial PC-3E GFP cell survival.
Where [16] appears, read: measured here: mesenchymal TEM4-18 mCherry cell survival.
Setting [17] is: stronger effect = lower value, cell number ratio, induced over uninduced.
Where [18] appears, read: measured here: relative caspase fold change +Dox/-Dox.
Where [19] appears, read: measured here: total cells with miR-34 induction, stronger effect = lower value.
[20] abbreviates: measured here: total cells without miR-34 induction.
Setting [21] is: MELAS cybrid survival, CellTiter-Glo 48 h, stronger effect = higher value.
The mark [22] stands for this setting: Rieske KO mouse fibroblast survival, CellTiter-Glo 72 h.

Where “and” joins values, the source holds several entries; their conditions need not be identical. Identical values can stand only once. Calls of active or inactive are those of the source.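 The calls were made as follows, unless noted: active = compounds whose cell count with miR-34 switched on is under 0.7 times the count with it off; inactive = the rest.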

Chain of NAD(+) hydrolase SARM1 (Homo sapiens) (Q6SZW1 whole entry, looked up): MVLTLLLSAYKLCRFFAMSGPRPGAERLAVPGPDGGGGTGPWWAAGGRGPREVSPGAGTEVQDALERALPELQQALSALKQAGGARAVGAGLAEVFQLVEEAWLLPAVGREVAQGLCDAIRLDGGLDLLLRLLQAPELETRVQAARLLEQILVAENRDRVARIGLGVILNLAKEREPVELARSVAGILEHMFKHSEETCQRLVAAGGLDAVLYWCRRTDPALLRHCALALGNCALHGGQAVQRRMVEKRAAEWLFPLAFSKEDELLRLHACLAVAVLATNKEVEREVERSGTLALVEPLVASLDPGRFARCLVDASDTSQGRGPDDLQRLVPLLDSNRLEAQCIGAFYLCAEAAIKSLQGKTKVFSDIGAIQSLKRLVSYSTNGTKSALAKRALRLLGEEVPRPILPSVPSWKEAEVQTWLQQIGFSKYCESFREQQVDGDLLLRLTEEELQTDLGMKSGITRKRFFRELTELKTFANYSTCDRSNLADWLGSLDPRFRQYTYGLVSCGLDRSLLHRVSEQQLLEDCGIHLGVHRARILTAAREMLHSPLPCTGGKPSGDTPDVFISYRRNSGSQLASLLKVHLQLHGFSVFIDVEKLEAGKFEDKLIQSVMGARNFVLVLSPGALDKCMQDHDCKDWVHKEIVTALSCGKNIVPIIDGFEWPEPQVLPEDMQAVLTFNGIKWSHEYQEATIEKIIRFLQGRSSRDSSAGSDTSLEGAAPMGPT

`CCCCOc1cc(C(=O)OCCN(CC)CC)ccc1N`: the survival in test [1] was 11.5 (inactive). The parasite load remaining in test [2] is 22.4% (inactive) and 92.2% (inactive). In addition, the viability in test [2] was 49.5% and 89.9%. The nuclear beta-catenin stimulation was 1.9% (inactive) in test [3] (at 10 µM) and 3.9% in test [3] (stimulation, at 2 µM). Also, the insulin secretion stimulation in test [4] was 50.7% (active). In [5], the viability decrease was 45.5% (inactive). Also, the tube area decrease in test [6] was 14.2% (inactive). The GLP1 secretion stimulation in [7] is 7.1% (inactive). The inhibition of viability in test [8] was 66% (active). In addition, the viability decrease (inhibition) in test [9] was 51.8% (active); in [10] it was 81.6% (active). Besides, in [11], the red/green cell ratio (normalised) was 0.93 (inactive). Besides, the normalised cell number in test [11] (setting [15]) is 1.02; in test [11] (setting [16]) it was 0.95. Moreover, the fold change is 0.886 (inactive) and 0.893 (inactive) and 0.93 (inactive) in test [12] (setting [17]); 1.39 and 0.433 and 0.883 in [12] (setting [18]). The cell count is 8530 and 8120 and 7780 in [12] (setting [19]); 9620 and 9090 and 8360 in [12] (setting [20]). Also, the z-score was 0.206 (inactive) and -0.26 (inactive) and 0.345 (inactive) in test [13] (setting [21]); -0.405 and -0.149 and 0.0628 in test [13] (setting [22]). Besides, the remaining NAD in [14] was 10 nM (inactive).

Consider `CC(=O)Oc1cc(C(C)C)c(OCCN(C)C)cc1C`, for which the survival in test [1] is 24.8 (inactive). Moreover, the parasite load remaining in test [2] was 26.2% (inactive) and 99.2% (inactive). Further, the viability in [2] is 48.6% and 93%. Moreover, the nuclear beta-catenin stimulation in test [3] (at 10 µM) is -2.5% (inactive); in test [3] (stimulation, at 2 µM), -1%. In addition, in test [4], the insulin secretion stimulation is 5.5% (inactive). In test [5], the viability decrease was 19.7% (inactive). In test [6], the tube area decrease is -2.1% (inactive). Further, in [7], the GLP1 secretion stimulation is 2.8% (inactive). Moreover, the inhibition of viability in test [8] is 2.17% (inactive). Also, the viability decrease (inhibition) is 20.7% (inactive) in [9] and -14.3% (inactive) in test [10]. In test [11], the red/green cell ratio (normalised) is 1.11 (inactive). The normalised cell number in [11] (setting [15]) came out at 0.81; in test [11] (setting [16]) it was 0.9. For the same compound, the fold change was 1.09 (inactive) and 0.875 (inactive) in [12] (setting [17]); 0.909 and 1.24 in test [12] (setting [18]). In addition, the cell count in test [12] (setting [19]) is 11300 and 8650; in test [12] (setting [20]) it was 10400 and 9890. Moreover, the results for the z-score in test [13] (setting [21]) and in test [13] (setting [22]) were 0.238 (inactive) and -0.428, respectively. Also, in test [14], the remaining NAD is 10 nM (inactive).

With `CNCCc1ccccn1`, the survival in test [1] was 9.67 (inactive). Moreover, in test [2], the parasite load remaining is 177% (inactive) and 67% (inactive) and 40.9% (inactive). Also, the viability in test [2] is 106% and 76.5% and 92.3%. Also, the nuclear beta-catenin stimulation in test [3] (at 10 µM) is 0.2% (inactive); in test [3] (stimulation, at 2 µM), 1.8%. For the same compound, in test [4], the insulin secretion stimulation is -0.8% (inactive). For the same compound, in test [5], the viability decrease is 5.6% (inactive). Further, the tube area decrease in [6] was -1.2% (inactive). In [7], the GLP1 secretion stimulation was -0.6% (inactive). Further, the inhibition of viability in [8] was -13.4% (inactive). For the same compound, the viability decrease (inhibition) was -3.4% (inactive) in [9] and 1.9% (inactive) in [10]. In test [11], the red/green cell ratio (normalised) is 1.06 (inactive). Moreover, the normalised cell number in test [11] (setting [15]) was found to be 1.06; in [11] (setting [16]), 1.12. For the same compound, the fold change in test [12] (setting [17]) is 0.848 (inactive) and 0.92 (inactive) and 0.919 (inactive); in [12] (setting [18]), 1.09 and 0.698 and 1.77. Further, the cell count in test [12] (setting [19]) is 9020 and 8170 and 11700; in test [12] (setting [20]) it was 10600 and 8880 and 12700. For the same compound, the z-score in test [13] (setting [21]) was -0.325 (inactive) and 0.341 (inactive); in test [13] (setting [22]) it was -0.163 and 0.19. In test [14], the remaining NAD was 10 nM (inactive).

Take `CC(C)(C)CC(C)(C)c1cc(Cc2cc(C(C)(C)CC(C)(C)C)cc(-n3nc4ccccc4n3)c2O)c(O)c(-n2nc3ccccc3n2)c1`: the nuclear beta-catenin stimulation is 3.9% (inactive) in [3] (at 10 µM) and 2.5% in test [3] (stimulation, at 2 µM). Besides, the insulin secretion stimulation in test [4] was 1.7% (inactive). Besides, the viability decrease in test [5] is 9.1% (inactive). Moreover, the tube area decrease in test [6] was -10.3% (inactive). Moreover, the GLP1 secretion stimulation in test [7] is 3.4% (inactive). In [8], the inhibition of viability is 1.9% (inactive). Moreover, the values for the viability decrease (inhibition) in test [9] and in [10] were -54% (inactive) and 7.4% (inactive), respectively. For the same compound, the red/green cell ratio (normalised) in [11] was 0.81 (inactive). Also, the normalised cell number in [11] (setting [15]) is 1.28; in test [11] (setting [16]) it was 1.04. Further, the fold change was 0.928 (inactive) in test [12] (setting [17]) and 0.844 in test [12] (setting [18]). Also, the cell count in test [12] (setting [19]) turned out to be 9130; in [12] (setting [20]), 9830. In addition, the remaining NAD in test [14] is 10 nM (inactive).

The record behind these values is PubChem BioAssay.
